Laboratory results reported in PubChem BioAssay (NCATS).
A number with no mark means an inactive call. A call without a number means that no potency is given here. Calls of active or inactive are those of the source. Calls follow the shape of the dose curve; as a rule, active = well fitted activation curve with a large enough effect; inconclusive = small, poorly fitted or top-dose-only effect; inactive = no such curve, though single readings can be large or run the other way.

The compounds below were run against Cytochrome P450 3A4 (Homo sapiens) (UniProt P08684) (assay: qHTS Assay for Activators of Cytochrome P450 3A4 (AID 885; also: nearly all actives have a fitted effect of over 65% in size)). Details: recombinant CYP3A4, Luciferin-PPXE luminescence, 60 min; series mostly up to 57.1 µM.
Chain of Cytochrome P450 3A4 (Homo sapiens) (P08684 whole entry, looked up): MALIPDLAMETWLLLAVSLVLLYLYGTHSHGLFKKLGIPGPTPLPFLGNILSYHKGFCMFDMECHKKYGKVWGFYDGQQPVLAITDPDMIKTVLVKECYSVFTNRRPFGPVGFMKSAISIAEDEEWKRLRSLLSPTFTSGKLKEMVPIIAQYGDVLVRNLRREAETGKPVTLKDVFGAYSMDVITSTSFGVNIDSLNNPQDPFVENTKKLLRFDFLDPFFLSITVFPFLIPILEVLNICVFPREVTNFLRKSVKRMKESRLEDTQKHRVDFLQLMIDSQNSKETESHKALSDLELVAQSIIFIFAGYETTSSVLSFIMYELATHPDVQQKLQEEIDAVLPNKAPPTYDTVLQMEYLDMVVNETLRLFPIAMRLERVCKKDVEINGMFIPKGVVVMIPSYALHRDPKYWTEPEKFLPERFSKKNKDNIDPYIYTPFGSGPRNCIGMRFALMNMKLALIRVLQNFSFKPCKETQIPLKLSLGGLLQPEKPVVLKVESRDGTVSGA
Procedure, shortened: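 Quantitative HTS format: compounds preincubated with 20nM human CYP3A4 and Luciferin-PPXE substrate at KM, reaction started by NADPH regeneration, stopped after 60 min, luciferase luminescence read 20 min later.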
Potency is read from the fitted curve at half-maximal effect.

SMILES | Potency | activity change, positive = activation
BrC1C(Br)C(Br)C(Br)C(Br)C1Br (stereo unspecified) | inactive | –
COC(=O)[C@H]1[C@H](c2ccccc2)C(=O)[C@@]2(O)c3ccccc3O[C@@]12c1ccccc1 | – | -48.2% [at 11.4 µM]
COC(=O)NC/C=C\c1nc(CC/C=C\C(=O)O[C@H]2C[C@H]3CC(=O)O[C@@H](/C=C\CC(C)C)C[C@@H]4CC[C@H](C)[C@H](C[C@@H](OC)C[C@H](C2)O3)O4)co1 | – | -81.2% [at 11.4 µM]
COC(=O)[C@]1(C)CC[C@@]2(C)CC[C@@]3(C)C4=CCc5c(cc(O)c(O)c5C)[C@]4(C)CC[C@@]3(C)C2C1 (stereo partly specified) | inactive | –
Oc1ccc2c(c1)OCO2 | inactive | –
Cc1c(N=C=O)cccc1N=C=O | inactive | –
CCCCCCCC/C=C\CCCCCCCC(N)=O | inactive | –
CCc1cc2c(nc1CC)CCN(CC/C(C)=N/OC)C2 | – | -38.7% [at 11.4 µM]
COC(=O)[C@@H]1C[C@@]2(O)[C@H](O)[C@H](O)[C@H](O)C[C@H]2N1Cc1cccnc1 | inactive | –
COc1cc2c(cc1OC)[C@@H]1C(=O)c3ccc(OC)c(CC=C(C)C)c3OC1CO2 (stereo partly specified) | inactive | –
Cc1ncc(CN2CC=C(c3ccccc3)CC2)c(N)n1 | inactive | –
Cc1ccc2oc(-c3ccccc3)cc(=O)c2c1 | inactive | –
CC(=O)Oc1ccc(/C=C/c2cc(OC(C)=O)cc(OC(C)=O)c2)cc1 | inactive | –
COC(=O)[C@@H]1[C@@H](O)[C@@]2(O)c3c(OC)cc(OC)cc3O[C@@]2(c2ccc(OC)cc2)[C@H]1c1ccccc1 | – | -35.6% [at 11.4 µM]
[O-]/[N+](=N\O)c1ccccc1 | inactive | –
COC1C=CC23c4cc5c(cc4CN(CC2O)C3C1)OCO5 (stereo unspecified) | inactive | –
CC(C)=CCC1=C(O)c2ccccc2C(=O)C1=O | inactive | –
COc1cc2c(cc1OC)[C@@H]1C(=O)c3ccc4c(c3OC1CO2)CC(C(C)C)O4 (stereo partly specified) | inactive | –

SMILES | Potency | activity change, positive = activation
C[C@]12CC[C@@H]3C(=CCc4cc(O)ccc43)[C@@H]1CCC2=O | inactive | –
COc1ccc(-c2oc3cc(OC)ccc3c(=O)c2O)cc1 | inactive | –
C[C@@]12CC[C@@H]3c4ccc(O)cc4C[C@H](CCCCCCCCCS(=O)CCCC(F)(F)C(F)(F)F)[C@H]3[C@@H]1CC[C@@H]2O (stereo partly specified) | inactive | –
CC1(C)C2(Cl)C(Cl)C(Cl)C(Cl)(C(Cl)Cl)C1(Cl)C2Cl (stereo unspecified) | inactive | –
C[C@]12CCC3c4ccc(OC(=O)c5ccccc5)cc4CCC3C1CCC2=O (stereo partly specified) | inactive | –
CCC(=O)OC1CCC2C3CCc4cc(O)ccc4C3CC[C@]12C (stereo partly specified) | inactive | –
O=S(=O)(O)c1cc(N=C=S)ccc1/C=C/c1ccc(N=C=S)cc1S(=O)(=O)O | inactive | –
COC(=O)[C@@H]1C[C@H]2CC[C@H](O)C[C@H]2N1CC1CC1 | inactive | –
CC(C)C(C)/C=C/C(C)C1CCC2C3=CCC4CC(=O)CC[C@@]4(C)C3CC[C@]21C (stereo partly specified) | 25100 nM (active) | –
CC(=O)OCc1ccc2c(c1)OCO2 | inactive | –
O=C(OC1Cc2c(O)cc(O)cc2OC1c1cc(O)c(O)c(O)c1)c1cc(O)c(O)c(O)c1 (stereo unspecified) | inactive | –
CCCN1[C@H](C(=O)OC)C[C@@H]2CC[C@@H](O)C[C@@H]21 | inactive | –
C[C@@]12CC[C@@H]3[C@@H](CC[C@H]4C[C@@H](O)CC[C@]43C)[C@H]1CC[C@@H]2c1cc(C(F)(F)F)n[nH]1 | 2510 nM (active) | –
COC(=O)CCC(C)C1CCC2C3C(O)C[C@@H]4CC(O)CC[C@@]4(C)C3CC(O)[C@]12C (stereo partly specified) | inactive | –
CC(=O)c1c(O)c(C)c(O)c2c1OC1=CC(=O)C(C(C)=O)C(=O)C12C (stereo unspecified) | inactive | –
CC(=O)OCC(=O)[C@@]1(O)CCC2C3CC[C@H]4CC(O)CC[C@@]4(C)C3C(=O)C[C@]21C (stereo partly specified) | inactive | –
CC(=O)O[C@H]1CC[C@@]2(C)[C@@H](CC[C@H]3[C@H]2CC(=O)[C@@]2(C)[C@@H]3C[C@H]3CC(C)=CC(=O)[C@H]32)C1 | 2000 nM (active) | –
O=C(OCC1CO1)C1CCCCC1C(=O)OCC1CO1 (stereo unspecified) | inactive | –
